# Laboratory results as given in PubChem BioAssay (EPA / NIEHS).
# Records with an inconclusive call do not appear. Activity calls are given as the source filed them. How the source made its calls: active means hit-call score of the fitted dose curve at least 0.9, where 1 is the maximum; inconclusive means response in the unintended direction; inactive means score below 0.9.
# Target: human Protein Tyrosine Phosphatase Receptor Type F (PTPRF), PTPRF (gene 5792) (UniProt P10586)
# Test: NVS_ENZ_hPTPRF: NovaScreen (NVS) Enzymatic Assay for human Protein Tyrosine Phosphatase Receptor Type F (PTPRF) (AID 2283213)
# Summary of the method: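 Cell-free fluorescence enzyme assay with recombinant protein and substrate; product separated by electrophoretic mobility shift. Read 1 h after dosing, single 25 uM duplicate screen, then concentration-response up to 50 uM; loss of signal vs DMSO.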
# human Protein Tyrosine Phosphatase Receptor Type F (PTPRF), PTPRF (gene 5792), sequence (P10586 whole entry, looked up): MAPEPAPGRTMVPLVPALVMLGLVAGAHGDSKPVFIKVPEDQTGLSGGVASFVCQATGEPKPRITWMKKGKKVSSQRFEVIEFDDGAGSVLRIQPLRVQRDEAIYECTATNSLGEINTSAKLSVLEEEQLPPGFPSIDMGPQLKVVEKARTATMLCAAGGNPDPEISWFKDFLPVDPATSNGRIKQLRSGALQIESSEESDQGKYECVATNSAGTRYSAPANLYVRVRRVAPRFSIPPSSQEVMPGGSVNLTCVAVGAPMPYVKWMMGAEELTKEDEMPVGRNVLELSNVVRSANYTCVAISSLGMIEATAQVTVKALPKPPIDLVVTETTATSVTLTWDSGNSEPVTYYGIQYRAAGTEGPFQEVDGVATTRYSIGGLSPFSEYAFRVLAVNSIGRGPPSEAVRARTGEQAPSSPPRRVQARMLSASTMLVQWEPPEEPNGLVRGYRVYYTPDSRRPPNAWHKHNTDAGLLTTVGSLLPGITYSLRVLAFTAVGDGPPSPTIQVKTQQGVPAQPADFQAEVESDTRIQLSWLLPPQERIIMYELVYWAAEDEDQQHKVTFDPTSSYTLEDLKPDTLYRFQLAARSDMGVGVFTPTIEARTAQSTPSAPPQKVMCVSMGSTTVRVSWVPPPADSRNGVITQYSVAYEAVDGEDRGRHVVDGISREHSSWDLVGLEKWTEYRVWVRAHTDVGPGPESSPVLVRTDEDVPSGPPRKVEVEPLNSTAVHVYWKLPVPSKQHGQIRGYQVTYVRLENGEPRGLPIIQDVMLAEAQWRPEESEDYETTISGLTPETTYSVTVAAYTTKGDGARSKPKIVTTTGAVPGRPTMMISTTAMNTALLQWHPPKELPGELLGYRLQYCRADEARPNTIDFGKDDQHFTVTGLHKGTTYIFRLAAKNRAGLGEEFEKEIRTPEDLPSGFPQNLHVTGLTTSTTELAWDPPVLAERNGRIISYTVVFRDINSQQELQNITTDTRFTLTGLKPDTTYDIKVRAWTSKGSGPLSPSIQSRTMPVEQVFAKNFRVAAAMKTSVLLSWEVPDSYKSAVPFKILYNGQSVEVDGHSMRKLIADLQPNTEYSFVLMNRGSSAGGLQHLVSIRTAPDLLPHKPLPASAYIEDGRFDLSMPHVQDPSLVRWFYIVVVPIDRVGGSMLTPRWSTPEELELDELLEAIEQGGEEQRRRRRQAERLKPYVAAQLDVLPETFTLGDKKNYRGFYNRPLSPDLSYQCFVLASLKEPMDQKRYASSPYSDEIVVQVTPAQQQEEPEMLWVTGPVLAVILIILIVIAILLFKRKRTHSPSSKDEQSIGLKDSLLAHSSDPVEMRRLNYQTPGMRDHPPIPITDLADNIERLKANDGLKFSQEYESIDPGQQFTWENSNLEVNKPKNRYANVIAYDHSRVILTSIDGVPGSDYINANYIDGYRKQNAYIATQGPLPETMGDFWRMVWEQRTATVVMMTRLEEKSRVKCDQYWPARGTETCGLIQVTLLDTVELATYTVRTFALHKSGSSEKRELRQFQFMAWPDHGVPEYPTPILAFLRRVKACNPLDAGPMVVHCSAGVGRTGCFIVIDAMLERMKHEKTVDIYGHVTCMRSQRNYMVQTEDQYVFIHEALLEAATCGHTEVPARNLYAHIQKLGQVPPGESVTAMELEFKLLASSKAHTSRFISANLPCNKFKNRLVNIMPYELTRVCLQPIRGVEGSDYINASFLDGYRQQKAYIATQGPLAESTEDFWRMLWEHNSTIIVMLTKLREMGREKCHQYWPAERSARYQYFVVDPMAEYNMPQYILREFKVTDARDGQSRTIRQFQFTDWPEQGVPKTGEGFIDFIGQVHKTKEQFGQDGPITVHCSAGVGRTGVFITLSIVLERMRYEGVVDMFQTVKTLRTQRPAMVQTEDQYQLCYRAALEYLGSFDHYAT
Structure (SMILES),outcome,AC50
Nc1cccc2c(N)cccc12,inactive,–
CCN(CC)CCNc1ccc(CNC=O)c2sc3ccc(OC)cc3c(=O)c12,inactive,–
CCCCCCCCCCCCc1ccccc1S(=O)(=O)O,–,25 µM (active)

# Target: human Rho Associated Coiled-coil Containing Protein Kinase 1 (ROCK1), ROCK1 (gene 6093) (UniProt Q13464)
# Test: NVS_ENZ_hROCK1: NovaScreen (NVS) Enzymatic Assay for human Rho Associated Coiled-coil Containing Protein Kinase 1 (ROCK1) (AID 2283214)
# Experimental: (§1) NVS_ENZ_hROCK1 is a biochemical, single-readout assay that uses extracted gene-proteins in a cell-free assay. Measurements were taken 1 hour after chemical dosing in a 384-well plate.NVS_ENZ_hROCK1 is one of one assay component(s) measured or calculated from the NVS_ENZ_hROCK1 assay. It is designed to make measurements of enzyme activity, a form of enzyme reporter, as detected with fluorescence intensity signals by Fluorescence and electrophoretic mobility shift technology.Data from the assay component NVS_ENZ_hROCK1 was analyzed into 1 assay endpoint. This assay endpoint, NVS_ENZ_hROCK1, was analyzed in the positive analysis fitting direction relative to DMSO as the negative control and baseline of activity. Using a type of enzyme reporter, loss-of-signal activity can be used to understand changes in the enzymatic activity as they relate to the gene ROCK1. Furthermore, this assay endpoint can be referred to as a primary readout, because this assay has produced multiple assay endpoints where this one serves a enzymatic activity function. To generalize the intended target to other relatable targets, this assay endpoint is annotated to the kinase intended target family, where the subfamily is serine/threonine kinase.
# Binding assays used specific radioligands (tritiated, iodinated) with non-radioactive competitive displacement ligands in agonist or antagonist protocols (as indicated) and various reference compounds and inhibitors to titrate specific binding to receptors and transporters. Most enzyme assays (CYPs, kinases, phosphatases, proteases, HDACs) used recombinant protein and specific substrates (fluorescence mostly, some colorimetric and radioactive) and inhibitors, followed by a biochemical separation of substrate and product. All assays for the biochemical HTS were initially run in duplicate at a single concentration (10 uM for CYP450 assays and 25 uM for all others). […] Each assay was run with positive and negative controls, and concurrent controls on every plate. […]
# human Rho Associated Coiled-coil Containing Protein Kinase 1 (ROCK1), ROCK1 (gene 6093), sequence (Q13464 whole entry, looked up): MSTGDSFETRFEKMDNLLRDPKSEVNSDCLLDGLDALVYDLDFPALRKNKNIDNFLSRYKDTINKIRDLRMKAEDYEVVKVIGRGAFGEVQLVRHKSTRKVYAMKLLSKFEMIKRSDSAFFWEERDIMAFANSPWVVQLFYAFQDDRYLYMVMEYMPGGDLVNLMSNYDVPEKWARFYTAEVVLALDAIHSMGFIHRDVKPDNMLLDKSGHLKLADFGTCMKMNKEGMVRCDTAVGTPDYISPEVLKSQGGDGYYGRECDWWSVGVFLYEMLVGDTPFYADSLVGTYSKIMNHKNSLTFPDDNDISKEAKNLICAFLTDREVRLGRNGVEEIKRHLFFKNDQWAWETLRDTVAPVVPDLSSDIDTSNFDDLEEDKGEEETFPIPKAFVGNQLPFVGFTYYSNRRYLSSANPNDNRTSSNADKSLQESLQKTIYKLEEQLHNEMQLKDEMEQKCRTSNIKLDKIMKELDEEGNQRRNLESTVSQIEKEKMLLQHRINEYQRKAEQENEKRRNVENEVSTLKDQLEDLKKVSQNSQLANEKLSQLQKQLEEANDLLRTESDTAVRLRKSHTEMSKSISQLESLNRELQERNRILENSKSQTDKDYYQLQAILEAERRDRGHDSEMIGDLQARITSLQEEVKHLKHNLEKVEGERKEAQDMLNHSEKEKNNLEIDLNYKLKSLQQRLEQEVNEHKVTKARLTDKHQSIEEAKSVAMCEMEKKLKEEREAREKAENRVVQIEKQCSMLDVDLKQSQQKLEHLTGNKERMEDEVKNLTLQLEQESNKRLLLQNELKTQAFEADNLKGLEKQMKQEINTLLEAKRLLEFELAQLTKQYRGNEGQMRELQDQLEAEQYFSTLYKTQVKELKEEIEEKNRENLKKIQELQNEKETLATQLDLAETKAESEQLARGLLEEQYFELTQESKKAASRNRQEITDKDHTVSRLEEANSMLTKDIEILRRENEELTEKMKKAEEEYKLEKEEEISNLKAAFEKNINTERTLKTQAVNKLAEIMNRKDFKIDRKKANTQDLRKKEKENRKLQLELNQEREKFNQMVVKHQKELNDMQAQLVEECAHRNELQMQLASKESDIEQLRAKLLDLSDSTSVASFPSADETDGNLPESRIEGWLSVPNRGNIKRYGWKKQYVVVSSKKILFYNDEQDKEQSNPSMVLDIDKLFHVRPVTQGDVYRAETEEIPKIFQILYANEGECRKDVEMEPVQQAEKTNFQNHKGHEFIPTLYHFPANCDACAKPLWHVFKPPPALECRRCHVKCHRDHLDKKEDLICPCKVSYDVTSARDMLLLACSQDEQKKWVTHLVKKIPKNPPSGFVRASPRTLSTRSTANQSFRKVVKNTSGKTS
row,Structure (SMILES),outcome
1,c1ccc2c(c1)ccc1ccccc12,inactive
2,CCCOc1sc(C(=O)N2CCC(c3cc(CN)ccc3F)CC2)c(C)c1Br,inactive
3,NC(=O)N1C(=O)C(C(=O)c2cc(Cl)cs2)c2cc(F)c(Cl)cc21 (configuration not stated),inactive

# Target: human Sirtuin 2 (SIRT2), SIRT2 (gene 22933) (UniProt Q8IXJ6)
# Test: NVS_ENZ_hSIRT2: NovaScreen (NVS) Enzymatic Assay for human Sirtuin 2 (SIRT2) (AID 2283217)
# Experimental: as §1, with “NVS_ENZ_hSIRT2” for “NVS_ENZ_hROCK1”, “plate.NVS_ENZ_hSIRT2” for “plate.NVS_ENZ_hROCK1”, “NVS_ENZ_hSIRT2,” for “NVS_ENZ_hROCK1,”, “SIRT2.” for “ROCK1.”, “hydrolase” for “kinase”, “protein deacetylase.” for “serine/threonine kinase.”
# Binding assays used specific radioligands (tritiated, iodinated) with non-radioactive competitive displacement ligands in agonist or antagonist protocols (as indicated) and various reference compounds and inhibitors to titrate specific binding to receptors and transporters. Most enzyme assays (CYPs, kinases, phosphatases, proteases, HDACs) used recombinant protein and specific substrates (fluorescence mostly, some colorimetric and radioactive) and inhibitors, followed by a biochemical separation of substrate and product. All assays for the biochemical HTS were initially run in duplicate at a single concentration (10 uM for CYP450 assays and 25 uM for all others). Assay-chemical combinations meeting a pre-defined threshold (e.g., 30% inhibition and other criteria defined below) were then run in singleton concentration-response format with maximum concentration of 20 uM for CYPs and 50 uM for all others. Each assay was run with positive and negative controls, and concurrent controls on every plate. The follow-up (secondary) screen tested active chemical-pairs in concentration series, as well as a few additional assays not tested in the primary screen, some selected negative inactives, and several cases re-run in the concentration series for confirmatory purposes.
# human Sirtuin 2 (SIRT2), SIRT2 (gene 22933), sequence (Q8IXJ6 whole entry, looked up): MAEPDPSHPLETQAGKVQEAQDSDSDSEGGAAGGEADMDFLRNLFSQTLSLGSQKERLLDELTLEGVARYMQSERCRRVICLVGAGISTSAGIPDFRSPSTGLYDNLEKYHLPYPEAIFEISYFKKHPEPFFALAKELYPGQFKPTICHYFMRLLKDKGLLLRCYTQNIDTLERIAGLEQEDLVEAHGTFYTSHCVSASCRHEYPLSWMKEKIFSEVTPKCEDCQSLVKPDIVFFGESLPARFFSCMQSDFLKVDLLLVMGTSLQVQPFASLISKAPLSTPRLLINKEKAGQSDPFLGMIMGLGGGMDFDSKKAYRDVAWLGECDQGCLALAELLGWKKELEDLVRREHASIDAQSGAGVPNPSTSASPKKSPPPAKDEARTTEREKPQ
Structure (SMILES),AC50,outcome
Cc1oc(-c2ccccc2)nc1CCOc1ccc(C[C@H](Nc2ccccc2C(=O)c2ccccc2)C(=O)O)cc1,18.3 µM (active),–
CCCCCCCC(=O)O,–,inactive
CCCCOCCO,–,inactive
CCN(CC)CCNc1ccc(CNC=O)c2sc3ccc(OC)cc3c(=O)c12,–,inactive
COCC(C)OCC(C)O (configuration not stated),–,inactive
CCCCCCCCCCCCc1ccccc1S(=O)(=O)O,24.4 µM (active),–
CC(C)(C)c1cccc(C(C)(C)C)c1O,–,inactive

# Target: human Sirtuin 1 (SIRT1), SIRT1 (gene 23411) (UniProt Q96EB6)
# Test: NVS_ENZ_hSIRT1: NovaScreen (NVS) Enzymatic Assay for human Sirtuin 1 (SIRT1) (AID 2283219)
# Summary of the method: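 Cell-free recombinant SIRT1 with a fluorescent substrate; substrate and product separated by electrophoretic mobility shift and read by fluorescence intensity, 1 h after dosing. Primary screen at 25 uM in duplicate; hits re-run in concentration-response up to 50 uM, relative to DMSO.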
Structure (SMILES),outcome,AC50
Nc1cccc2c(N)cccc12,inactive,–
CC[C@H](C)[C@@H](C(=O)O)n1sc2ccccc2c1=O,inactive,–
Cc1cc(CCN2CCN(c3nsc4ccccc34)CC2)cc2c1NC(=O)CC2(C)C,inactive,–
CCCCCCCC(=O)O,–,6.65 µM (active)
CCN(CC)CCNc1ccc(CNC=O)c2sc3ccc(OC)cc3c(=O)c12,inactive,–
COCC(C)OCC(C)O (configuration not stated),inactive,–
CCCCC(CC)COC(=O)CCCCC(=O)OCC(CC)CCCC (configuration not stated),inactive,–

# Target: human Sirtuin 3 (SIRT3), SIRT3 (gene 23410) (UniProt Q9NTG7)
# Test: NVS_ENZ_hSIRT3: NovaScreen (NVS) Enzymatic Assay for human Sirtuin 3 (SIRT3) (AID 2283222)
# Summary of the method: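 Cell-free enzyme assay with recombinant protein and fluorescent substrate, product separated by electrophoretic mobility shift; read 1 hour after dosing. Screened in duplicate at 25 uM, then singleton concentration-response up to 50 uM; loss of signal versus DMSO.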
# human Sirtuin 3 (SIRT3), SIRT3 (gene 23410), sequence (Q9NTG7 whole entry, looked up): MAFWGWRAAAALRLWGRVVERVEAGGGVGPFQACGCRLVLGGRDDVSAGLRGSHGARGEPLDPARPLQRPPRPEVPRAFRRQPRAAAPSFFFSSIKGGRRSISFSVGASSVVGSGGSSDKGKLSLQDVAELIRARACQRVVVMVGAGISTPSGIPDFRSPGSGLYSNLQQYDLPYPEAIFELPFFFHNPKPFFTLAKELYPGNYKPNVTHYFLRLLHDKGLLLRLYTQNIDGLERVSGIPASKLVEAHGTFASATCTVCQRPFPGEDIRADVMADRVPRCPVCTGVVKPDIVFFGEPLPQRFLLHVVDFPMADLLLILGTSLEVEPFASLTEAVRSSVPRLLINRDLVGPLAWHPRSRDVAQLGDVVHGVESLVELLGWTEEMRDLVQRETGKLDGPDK
row,Structure (SMILES),outcome
1,Nc1cccc2c(N)cccc12,inactive
2,CCN(CC)CCNc1ccc(CNC=O)c2sc3ccc(OC)cc3c(=O)c12,inactive
3,CCC(=C(c1ccc(O)cc1)c1ccc(OCCN(C)C)cc1)c1ccccc1,inactive

# Target: human SRC Proto-Oncogene, Non-receptor Tyrosine Kinase (SRC), SRC (gene 6714) (UniProt P12931)
# Test: NVS_ENZ_hSRC: NovaScreen (NVS) Enzymatic Assay for human SRC Proto-Oncogene, Non-receptor Tyrosine Kinase (SRC) (AID 2283223)
# Experimental: as §1, with “NVS_ENZ_hSRC” for “NVS_ENZ_hROCK1”, “plate.NVS_ENZ_hSRC” for “plate.NVS_ENZ_hROCK1”, “NVS_ENZ_hSRC,” for “NVS_ENZ_hROCK1,”, “SRC.” for “ROCK1.”, “non-receptor tyrosine” for “serine/threonine”
# Binding assays used specific radioligands (tritiated, iodinated) with non-radioactive competitive displacement ligands in agonist or antagonist protocols (as indicated) and various reference compounds and inhibitors to titrate specific binding to receptors and transporters. Most enzyme assays (CYPs, kinases, phosphatases, proteases, HDACs) used recombinant protein and specific substrates (fluorescence mostly, some colorimetric and radioactive) and inhibitors, followed by a biochemical separation of substrate and product. All assays for the biochemical HTS were initially run in duplicate at a single concentration (10 uM for CYP450 assays and 25 uM for all others). […]
# human SRC Proto-Oncogene, Non-receptor Tyrosine Kinase (SRC), SRC (gene 6714), sequence (P12931 whole entry, looked up): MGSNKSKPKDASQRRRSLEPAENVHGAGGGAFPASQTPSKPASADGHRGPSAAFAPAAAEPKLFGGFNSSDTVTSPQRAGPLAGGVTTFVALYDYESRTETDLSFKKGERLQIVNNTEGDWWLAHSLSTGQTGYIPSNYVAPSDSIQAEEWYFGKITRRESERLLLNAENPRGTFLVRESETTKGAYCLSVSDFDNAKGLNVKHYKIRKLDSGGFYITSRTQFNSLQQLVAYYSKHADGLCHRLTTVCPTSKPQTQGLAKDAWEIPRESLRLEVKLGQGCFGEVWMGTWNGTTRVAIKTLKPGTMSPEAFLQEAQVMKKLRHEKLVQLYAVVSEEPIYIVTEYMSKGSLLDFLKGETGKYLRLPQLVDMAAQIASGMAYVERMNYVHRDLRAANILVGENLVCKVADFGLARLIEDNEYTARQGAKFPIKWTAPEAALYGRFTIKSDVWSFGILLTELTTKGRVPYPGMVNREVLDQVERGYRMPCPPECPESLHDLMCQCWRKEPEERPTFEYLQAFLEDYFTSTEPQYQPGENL
row,Structure (SMILES),outcome
1,O=C(O)Cc1cc(I)c(Oc2cc(I)c(O)c(I)c2)c(I)c1,inactive
2,COCC(C)OCC(C)O (configuration not stated),inactive
3,CCCCCCCCCCCCc1ccccc1S(=O)(=O)O,inactive

# Target: human Vascular Endothelial Growth Factor Receptor 1 (VEGFR1), FLT1 (gene 2321) (UniProt P17948)
# Test: NVS_ENZ_hVEGFR1: NovaScreen (NVS) Enzymatic Assay for human Vascular Endothelial Growth Factor Receptor 1 (VEGFR1) (AID 2283226)
# Summary of the method: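 Kinase activity of recombinant human VEGFR1 was read by fluorescence after electrophoretic separation of product from substrate, 1 h post-dosing; initial duplicate single-point testing at 25 uM, followed by concentration-series follow-up, with DMSO as baseline.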
row,Structure (SMILES),outcome
1,CCCOC(=O)c1ccc(O)cc1,inactive
2,CC1=C(/C=C/C(C)=C/C=C/C(C)=C/C(=O)O)C(C)(C)CCC1,inactive
3,O=C(O)Cc1cc(I)c(Oc2cc(I)c(O)c(I)c2)c(I)c1,inactive
4,CCCCOCCO,inactive
5,CC(C)(C)c1cccc(C(C)(C)C)c1O,inactive

# Target: rabbit Imidazoline 2 Central (I2C), CKB (gene 100009085) (UniProt P00567)
# Test: NVS_ENZ_rabI2C: NovaScreen (NVS) Enzymatic Assay for rabbit Imidazoline 2 Central (I2C) (AID 2283228)
# Summary of the method: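 Rabbit brain membranes, cell-free; readout by filter-based scintillation counting 1.5 hours after dosing, loss of signal vs DMSO. Initial duplicate test at 25 uM, then concentration-response with 50 uM top concentration.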
# rabbit Imidazoline 2 Central (I2C), CKB (gene 100009085), sequence (P00567 whole entry, looked up): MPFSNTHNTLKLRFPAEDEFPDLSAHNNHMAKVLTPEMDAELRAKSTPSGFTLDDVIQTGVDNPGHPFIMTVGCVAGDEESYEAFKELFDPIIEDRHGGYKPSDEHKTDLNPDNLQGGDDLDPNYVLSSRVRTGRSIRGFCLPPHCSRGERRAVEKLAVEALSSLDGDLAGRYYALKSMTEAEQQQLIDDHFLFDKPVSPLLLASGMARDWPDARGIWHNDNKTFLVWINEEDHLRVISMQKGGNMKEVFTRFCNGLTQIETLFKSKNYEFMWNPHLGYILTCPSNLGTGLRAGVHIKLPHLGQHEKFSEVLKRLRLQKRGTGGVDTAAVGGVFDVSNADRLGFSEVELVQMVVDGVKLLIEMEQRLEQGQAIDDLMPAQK
Structure (SMILES),outcome,AC50
CC1=C(/C=C/C(C)=C/C=C/C(C)=C/C(=O)O)C(C)(C)CCC1,inactive,–
CCCCCCCC(=O)O,inactive,–
CCCOc1sc(C(=O)N2CCC(c3cc(CN)ccc3F)CC2)c(C)c1Br,–,4.64 µM (active)
CCN(CC)CCNc1ccc(CNC=O)c2sc3ccc(OC)cc3c(=O)c12,inactive,–
CCC(=C(c1ccc(O)cc1)c1ccc(OCCN(C)C)cc1)c1ccccc1,–,0.408 µM (active)
NC(=O)N1C(=O)C(C(=O)c2cc(Cl)cs2)c2cc(F)c(Cl)cc21 (configuration not stated),inactive,–
